# Screening data as filed in PubChem.
# TSHR antagonist: antagonists of human thyroid stimulating hormone receptor; activity change, negative = inhibition, % at 11.5 µM; 0.2% of 330,000 active; P16473; TSHR-expressing cells, TSH-stimulated cAMP HTRF, 2 h; stronger effect = lower value; AID 504810;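 active = activity change below a set negative limit, meaning inhibition stronger than a set level, cut at about -70% in these data; inconclusive = activity change between two set negative limits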
# Target sequence (P16473 whole entry, looked up): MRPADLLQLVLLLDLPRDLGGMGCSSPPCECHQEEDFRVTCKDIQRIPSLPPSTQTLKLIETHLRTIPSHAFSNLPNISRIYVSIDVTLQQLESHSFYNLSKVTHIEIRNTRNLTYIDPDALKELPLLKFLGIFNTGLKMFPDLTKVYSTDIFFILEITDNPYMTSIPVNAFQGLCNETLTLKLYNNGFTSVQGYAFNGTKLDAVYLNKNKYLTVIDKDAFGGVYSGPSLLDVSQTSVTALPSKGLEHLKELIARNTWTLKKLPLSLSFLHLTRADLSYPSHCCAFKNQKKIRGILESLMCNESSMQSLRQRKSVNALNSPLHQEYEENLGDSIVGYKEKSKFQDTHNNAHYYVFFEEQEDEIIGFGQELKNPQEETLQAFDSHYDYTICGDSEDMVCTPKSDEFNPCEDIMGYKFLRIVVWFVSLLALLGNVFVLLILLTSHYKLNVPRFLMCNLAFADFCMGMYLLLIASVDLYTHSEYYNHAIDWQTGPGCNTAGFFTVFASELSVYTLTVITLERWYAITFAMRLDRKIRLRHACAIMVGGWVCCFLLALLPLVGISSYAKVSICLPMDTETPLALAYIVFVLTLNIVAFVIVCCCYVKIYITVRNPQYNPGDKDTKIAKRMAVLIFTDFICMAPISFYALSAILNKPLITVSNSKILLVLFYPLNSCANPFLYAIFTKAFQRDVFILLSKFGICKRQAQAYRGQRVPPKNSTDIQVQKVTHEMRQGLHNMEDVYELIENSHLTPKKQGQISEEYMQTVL
#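 Competitive HTRF cAMP read-out (cryptate anti-cAMP antibody, cAMP-d2; 30 min, room temperature) in freshly harvested TSHR cells. Compounds added before TSH at EC80 (4nM final), followed by 2 hours' incubation at 37 deg C.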
# B2AR arrestin: beta2AR (human) beta-arrestin recruitment activity; Potency, µM (series often up to 46.1 µM), usual class: activators; beta-arrestin recruitment to beta2AR, cell-based reporter; AID 492947; P07550; 0.02% of 330,000 active; active = well fitted activation curve with a large enough effect; inconclusive = small, poorly fitted or top-dose-only effect; note: nearly all actives have a fitted effect of over 65% in size
# D3 antag: blocks the human D3 dopamine receptor | 2.5% of 360,000 active | D3R cells, DiscoveRx beta-arrestin luminescence, antagonist mode; stronger effect = lower value | AID 652054 | max response, negative = inhibition, %; in the data active = max response below about -50%; inconclusive = no clear call, values can overlap the other calls
#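 Cells expressing the human receptor were seeded at 1500 cells/well, incubated overnight at 37 degrees C in 5% CO2, then exposed to library compounds with dopamine controls for 90 minutes at 37 degrees C before luminescent detection.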
# D3 ag: agonists of human D3 dopamine receptor | D3R DiscoveRx beta-arrestin cells, luminescence, 90 min | max activation, % | AID 652048 | P35462 | 0.58% of 410,000 active; in the data active = max activation above about 30%
#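 Agonist-mode cell screen: cells plated at 1500/well and incubated overnight at 37 °C, then exposed to library compounds for 90 min at 37 °C. Detection reagent was added for 30–60 min at room temperature, and luminescence was read.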
# Numbers stand for hits; 0 = inactive; ? = inconclusive; - = no result given. In the library only some 2.9% were active in any assay of this set; here they are far more common.
SMILES,TSHR antagonist,B2AR arrestin,D3 antag,D3 ag
COc1ccc(CN2C(=O)C(C)Nc3ncnc(N4CCN(c5ccccc5)CC4)c32)cc1 (centres undefined),0,0,-70,0
CCOC(=O)COc1ccccc1/C=C\[N+](=O)[O-],?,0,-103.2,0
CCC1=C2CC[C@H]3C(=O)N(C)C(=O)[C@H]3[C@H]2[C@@]2(Cc3ccccc3)C(=NCCOC)OC(=O)N2C1=O,0,0,0,38.1
C=C1C(=O)C23C(O)C1CCC2C12CCCC(C)(COC(C)=O)C1C(O)C3(O)OC2 (centres undefined),-,-,-95.0,0
C=CC(=O)Nc1ccc(CN2C(=O)N(c3c(Cl)c(OC)cc(OC)c3Cl)Cc3cnc(NCCCCN(CC)CC)nc32)cc1,0,0,-65.2,0
O=C(NC(NC(=S)Nc1c(Cl)cc(Cl)cc1Cl)C(Cl)(Cl)Cl)OCc1ccccc1 (centres undefined),0,0,-76,0
CC(C)NC(=O)[C@H](CSCc1ccccc1)N1Cc2ccccc2C1=O,0,0,0,0
COc1ccccc1N1CCN(Cc2cn[nH]c2-c2ccc(F)cc2)CC1,0,0,-67,0
O=C(Nc1ccc(Oc2ccccc2)cc1)C1CCN(S(=O)(=O)c2ccccc2)CC1,-,-,-,0
COc1cc(OC)c(OC)cc1CNC1CCCCCC1,0,0,0,0
COc1cc([N+](=O)[O-])cc(/C=N/NC(=O)c2cc(C)nc3ccccc23)c1O,0,0,-56,0
CCc1cccc(C)c1NC(=O)Cn1ccn(-c2ccc(F)cc2)c(=O)c1=O,-,-,-,0
O=C(CSc1n[nH]c(-c2ccccc2)n1)NCCCc1ccccc1,-,-,-,0
O=C(NCc1ccccc1Cl)c1ccc2nc([C@@H]3O[C@H](CO)[C@@H](O)[C@H]3O)[nH]c2c1,-,-,0,0
O=C(CCc1nnc(-c2ccc(-c3ccccc3)cc2)o1)N1CCCCC1,0,0,0,31.5
CCc1ccc(NC(=O)C2CCCN(S(=O)(=O)c3c(C)noc3/C=C/N(C)C)C2)cc1 (centres undefined),-,-,-,0
O=C(c1c(F)c(F)c(F)c(F)c1F)N1CCN(Cc2ccc3c(c2)OCO3)CC1,-,-,0,0
O=c1c2ccccc2[nH]c(=S)n1Cc1cccnc1,0,0,0,0
Cc1cc(-c2ccc(C)c(S(=O)(=O)Nc3cccc(C#N)c3)c2)on1,-,-,-,0
CC(C)(C)n1nnnc1C(c1ccncc1)N1CCN(C2CCCCC2)CC1 (centres undefined),0,0,0,0
O=C(NCCCOc1cccc(CN2CCCCC2)c1)c1ccc(Cl)c(Cl)c1,0,0,-98.3,0
Cc1c(C(=O)N(C)C)sc2nc(-c3ccccn3)[nH]c(=O)c12,0,0,-57,0
CCC(C(=O)NC1CCCC1)N(C(=O)Cn1nnc(-c2ccc(C)o2)n1)c1cccc(O)c1 (centres undefined),0,0,0,0
COc1ccc(CCC(=O)NCc2nc3cccnc3n2Cc2ccc(C)cc2)cc1,-,-,-,0
COc1cc(/C=N/NC(=O)COc2cccc(F)c2)ccc1OS(=O)(=O)c1ccc(C)cc1,0,0,-53.3,0
SMILES,TSHR antagonist,B2AR arrestin,D3 antag,D3 ag
CCOc1ccc2c(c1)-c1c(ssc1=S)C(C)(C)N2C(=O)CSC1=NCCS1,0,0,?,0
FC(F)(F)c1ccccc1Cc1c(-c2cccc(Cl)c2)nc2ccc(Cl)cn12,-,-,0,56.7
COCCn1c(CNC(=O)c2cccc(C)c2)nc2cccnc21,-,-,-,0
CCOC(=O)Cc1cc(C(=O)Nc2ccc(Br)cc2)sc1-c1ccc(C)cc1,-,-,-,0
CN(C)CCCN1C(=O)c2cccc3cccc(c23)C1=O,0,0,0,0
O=C(NCCCN1CCN(c2cccc(Cl)c2)CC1)c1cnn(-c2ccc(F)cc2)c1-n1cccc1,-,-,-,0
c1csc(C2Nc3cccc4cccc(c34)N2)c1,0,0,-69.7,0
CN1Cc2c(N3CCOCC3)nc3sc(C(=O)c4ccc(Br)cc4)c(N)c3c2CC1(C)C,0,0,-50,0
CS(=O)(=O)N(CC(=O)Nc1ccc2c(c1)OCO2)c1ccc(Cl)cc1,0,0,0,0
Cc1cccc(C)c1OCC(O)CN1CCN(c2ccccn2)CC1 (centres undefined),0,0,0,59.2
Clc1ccccc1CN1CCN(CCCc2ccccc2)CC1,0,0,-79.4,0
Cc1ccc(NC(=O)c2cc3ccccc3cc2O)cc1,0,0,0,0
COc1ccc(-c2ccc(OC)c([C@H]3[C@H]4C=CC[C@@H](C)[C@@H]4C(=O)N3Cc3ccccc3)c2)cc1,0,0,-52,0
COc1ccc(Nc2ccc3c(c2)=NC2(CCCCC2)[N+]=3[O-])cc1,0,0,-68,0
COC(=O)c1cc(Cl)c(N)cc1OC,0,0,0,0
O=[N+]([O-])c1ccccc1NC1CCN(Cc2ccccc2)CC1,0,0,?,0
Cc1cc(=O)n2nc(N3CCCC(C(=O)NCCCN4CCc5ccccc5C4)C3)sc2n1 (centres undefined),0,0,-86.3,0
CCc1c(C)sc2c1CCN(Cc1ccc(F)cc1)C2c1ccccc1 (centres undefined),-,-,-,0
CCCCNCc1cc2ccccc2o1,0,0,-50.5,0
CCOc1ccc(-c2cc3c(=O)n(CC(=O)NCc4ccc(Cl)cc4)ccn3n2)cc1,-,-,-,0
O=C(NCCc1ccccc1)C1(c2ccccc2)CCCC1,0,0,0,0
O=C(O)CC(C(=O)OCC1CCCO1)N1CCOCC1 (centres undefined),0,0,0,0
COc1ccccc1CN1CCCCCC1,0,0,0,0
O=[N+]([O-])c1ccccc1C1Nc2cccc3cccc(c23)N1,0,?,-104,0
CCc1ccc(CN(C)CC(O)COc2cccc3ccccc23)cc1 (centres undefined),0,0,0,0
SMILES,TSHR antagonist,B2AR arrestin,D3 antag,D3 ag
Cc1ccc(Cl)cc1Nc1nc(-c2sc(NC(=O)c3ccco3)nc2C)cs1,0,0,0,0
CCc1ccccc1NC(=O)c1ccc(Cn2nc(N3CCN(c4ccccc4)CC3)ccc2=O)o1,-,-,-,0
Cc1ccc(NC(=S)NNC(C)(C)C)cc1,0,8.91µM,0,0
COc1ccc(NC(=O)C2CCC(C)(C(=O)O)C2(C)C)cc1 (centres undefined),-,-,-55,0
CCOC(=O)C(C)NC(=O)C1CCN(c2ncnc3c2nc2n3CCCCC2)CC1 (centres undefined),-,-,-,0
CCn1nc([N+](=O)[O-])c(C(C#N)c2nc3cc(C(F)(F)F)ccc3s2)c(Cl)c1=O (centres undefined),-88,0,0,0
